mHTT CaM bind = inhibitors of human mutant huntingtin-calmodulin interaction; 3.6% of 190,000 active; inhibition, % at 15 µM; P42858; AlphaScreen His-mHTT/GST-CaM binding, luminescence;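 further: 0% = both proteins with DMSO and 100% = one protein alone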
Target sequence (P42858 whole entry, looked up, stated change not applied): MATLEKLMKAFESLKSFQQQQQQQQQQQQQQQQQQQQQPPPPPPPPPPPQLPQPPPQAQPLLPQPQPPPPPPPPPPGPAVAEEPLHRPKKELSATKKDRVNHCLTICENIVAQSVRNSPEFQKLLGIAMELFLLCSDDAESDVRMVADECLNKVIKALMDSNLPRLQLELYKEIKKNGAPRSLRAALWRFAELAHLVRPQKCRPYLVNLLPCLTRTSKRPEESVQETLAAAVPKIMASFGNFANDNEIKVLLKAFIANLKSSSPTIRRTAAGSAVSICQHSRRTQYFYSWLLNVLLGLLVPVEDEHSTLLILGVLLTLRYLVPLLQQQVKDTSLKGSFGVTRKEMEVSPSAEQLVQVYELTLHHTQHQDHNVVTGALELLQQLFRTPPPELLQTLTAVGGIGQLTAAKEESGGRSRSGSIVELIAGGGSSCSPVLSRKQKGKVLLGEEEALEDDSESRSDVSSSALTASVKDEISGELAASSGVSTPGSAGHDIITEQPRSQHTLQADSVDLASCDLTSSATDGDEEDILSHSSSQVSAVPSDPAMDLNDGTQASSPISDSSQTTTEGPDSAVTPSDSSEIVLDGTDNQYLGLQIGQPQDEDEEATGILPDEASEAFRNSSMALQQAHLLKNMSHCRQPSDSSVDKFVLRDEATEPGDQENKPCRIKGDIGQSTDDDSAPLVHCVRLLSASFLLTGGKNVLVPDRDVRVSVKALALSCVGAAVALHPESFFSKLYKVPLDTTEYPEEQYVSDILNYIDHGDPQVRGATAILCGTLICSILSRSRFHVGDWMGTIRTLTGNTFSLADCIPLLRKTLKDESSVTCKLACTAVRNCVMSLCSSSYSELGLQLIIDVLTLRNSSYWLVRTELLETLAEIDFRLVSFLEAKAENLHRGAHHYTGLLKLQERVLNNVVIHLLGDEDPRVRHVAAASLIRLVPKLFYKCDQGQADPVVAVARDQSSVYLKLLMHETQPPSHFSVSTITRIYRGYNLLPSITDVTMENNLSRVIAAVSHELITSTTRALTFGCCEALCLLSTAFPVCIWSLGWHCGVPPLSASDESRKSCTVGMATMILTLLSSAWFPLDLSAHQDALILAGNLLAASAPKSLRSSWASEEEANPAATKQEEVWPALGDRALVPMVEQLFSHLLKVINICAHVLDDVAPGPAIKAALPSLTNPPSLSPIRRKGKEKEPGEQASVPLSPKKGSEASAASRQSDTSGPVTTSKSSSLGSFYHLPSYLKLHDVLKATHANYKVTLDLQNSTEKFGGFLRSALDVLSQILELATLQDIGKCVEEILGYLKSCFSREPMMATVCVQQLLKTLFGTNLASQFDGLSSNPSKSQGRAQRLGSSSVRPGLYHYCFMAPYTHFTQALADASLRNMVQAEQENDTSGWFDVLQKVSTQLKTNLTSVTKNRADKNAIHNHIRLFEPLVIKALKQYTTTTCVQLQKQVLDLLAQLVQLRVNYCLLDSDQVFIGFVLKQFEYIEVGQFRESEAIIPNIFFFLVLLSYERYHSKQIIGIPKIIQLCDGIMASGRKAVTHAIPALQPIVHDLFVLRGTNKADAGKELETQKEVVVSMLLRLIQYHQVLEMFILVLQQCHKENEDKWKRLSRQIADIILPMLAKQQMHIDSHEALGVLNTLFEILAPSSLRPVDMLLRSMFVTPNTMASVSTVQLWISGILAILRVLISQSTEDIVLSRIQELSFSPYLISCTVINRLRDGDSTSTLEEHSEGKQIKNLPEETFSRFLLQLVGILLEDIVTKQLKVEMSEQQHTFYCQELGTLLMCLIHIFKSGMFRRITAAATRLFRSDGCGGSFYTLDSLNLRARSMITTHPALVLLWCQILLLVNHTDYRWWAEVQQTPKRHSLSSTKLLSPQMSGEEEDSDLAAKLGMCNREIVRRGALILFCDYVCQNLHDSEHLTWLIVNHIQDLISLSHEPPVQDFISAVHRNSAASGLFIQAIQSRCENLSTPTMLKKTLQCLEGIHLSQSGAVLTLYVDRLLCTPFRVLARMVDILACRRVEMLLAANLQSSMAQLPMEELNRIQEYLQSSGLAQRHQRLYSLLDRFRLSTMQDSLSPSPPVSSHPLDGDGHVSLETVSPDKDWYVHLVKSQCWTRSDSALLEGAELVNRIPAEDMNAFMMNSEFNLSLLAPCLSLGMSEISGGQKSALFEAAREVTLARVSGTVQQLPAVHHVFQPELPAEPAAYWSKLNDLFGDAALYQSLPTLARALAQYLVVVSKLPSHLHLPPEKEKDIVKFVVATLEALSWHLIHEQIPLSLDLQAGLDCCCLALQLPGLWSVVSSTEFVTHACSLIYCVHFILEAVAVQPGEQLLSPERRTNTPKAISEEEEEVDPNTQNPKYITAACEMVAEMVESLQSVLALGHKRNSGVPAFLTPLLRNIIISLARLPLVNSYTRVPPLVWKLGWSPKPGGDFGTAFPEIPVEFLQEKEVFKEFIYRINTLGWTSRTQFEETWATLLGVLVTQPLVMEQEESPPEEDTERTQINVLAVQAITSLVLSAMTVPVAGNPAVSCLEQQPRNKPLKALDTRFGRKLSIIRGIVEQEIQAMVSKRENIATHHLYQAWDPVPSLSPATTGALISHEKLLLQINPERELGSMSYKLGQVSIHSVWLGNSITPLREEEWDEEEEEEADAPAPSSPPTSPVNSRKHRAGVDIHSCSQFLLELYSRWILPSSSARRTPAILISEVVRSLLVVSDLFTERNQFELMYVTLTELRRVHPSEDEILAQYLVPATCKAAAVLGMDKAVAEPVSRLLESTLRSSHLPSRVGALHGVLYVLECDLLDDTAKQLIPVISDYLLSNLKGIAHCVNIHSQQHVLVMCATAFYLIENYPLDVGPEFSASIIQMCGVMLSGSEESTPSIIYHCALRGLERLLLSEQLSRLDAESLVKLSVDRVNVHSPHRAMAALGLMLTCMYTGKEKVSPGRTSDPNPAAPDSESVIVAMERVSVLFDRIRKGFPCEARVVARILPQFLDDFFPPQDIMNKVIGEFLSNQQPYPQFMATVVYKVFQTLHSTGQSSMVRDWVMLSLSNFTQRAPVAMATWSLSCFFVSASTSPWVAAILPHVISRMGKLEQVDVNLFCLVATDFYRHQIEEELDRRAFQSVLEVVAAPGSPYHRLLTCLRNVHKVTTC
Pf apPOL block = Pf-apPOL DNA polymerase inhibition; Recombinant Pf-apPOL, molecular beacon fluorescence, 1.5 h; inhibition, % at 10 µM; 0.25% of 210,000 active; AID 1794808
Active calls of the source: *; i = inactive; x = not tested or not shown; ! = a repeat was not active. This excerpt belongs to a sample that is enriched for hits. No stated cut-off is given here; in the data, active means inhibition above about 50%; inactive means the rest.

SMILES	mHTT CaM bind	Pf apPOL block
O=C(Nc1nc(-c2cc([N+](=O)[O-])cs2)cs1)c1cc(-c2ccco2)on1	-10	4
N#CC1=C(N)Oc2n[nH]c(-c3ccccn3)c2C1c1ccc(F)cc1 (stereo not given)	65*	5
Cc1ccc(S(=O)(=O)c2cc3c(=O)n4cc(C)ccc4nc3n(Cc3ccco3)c2=N)cc1	6	-3
CC1c2cccn2CCN1C(=O)Nc1cccc(C(F)(F)F)c1 (stereo not given)	21	-3
O=C(NCC#CCN1CCCC1)c1ccccc1C(F)(F)F	-7	1
CCOC(=O)c1sc(SC(C)C)c2c1-c1ccccc1N(C)S2(=O)=O	x	-4
CC(C)(C)c1cc(C(=O)O)cc(C(C)(C)C)c1O	-8	3
COc1cc2c(cc1NCc1ccccn1)oc1ccccc12	15	-4
CCN(CC)C(=O)CC(c1ccc(OC)cc1)c1c(OC)cc(OC)c2ccc(=O)oc12 (stereo not given)	32	-1
C=CCNC(=O)c1c[nH]c2ccc(S(=O)(=O)N(CC)c3ccc(F)cc3)cc2c1=O	15	-10
Cc1nc2c(C(=O)NCc3ccccc3)cnn2c(C)c1Cc1ccccc1F	21	-10
O=C1C(N2CCCN(S(=O)(=O)c3ccc4c(c3)CCC4)CC2)CCN1CC1CC1 (stereo not given)	7	5
Cc1ccc2[nH]cc(CCN3CC(C(=O)Nc4ccccc4C)CC3=O)c2c1 (stereo not given)	23	3
COc1ccc(NC(=O)CN(c2ccc(C)cc2)S(=O)(=O)c2ccc(F)cc2)cc1OC	5	90*
COc1ccc(OC(NC(=O)/C=C/c2ccccc2)C(Cl)(Cl)Cl)cc1 (stereo not given)	51*	1
COCc1cc(C(C)(C)C)c(O)c(O)c1C(C)(C)C	62*	-2
CC1(C)COc2ccc(NC(=O)c3c(F)cccc3Cl)cc2NC1=O	-9	-4
COc1cc(C(=O)O)c(C2Oc3ccccc3C3CC(c4ccccc4)=NN32)cc1OC (stereo not given)	50*	-5
CCCCCCN1C[C@@H](n2cc(C3CC3)nn2)[C@H](O)C[C@@H]1c1ccc(C)cc1	29	5
CCCCC(=O)NC(c1ccccc1Cl)c1cc([N+](=O)[O-])c2cccnc2c1O (stereo not given)	100*	-10
Cc1ccc(-c2cc(-c3ccccc3)nc(NN)n2)cc1	39	-4
COC(=O)CSC(=O)NC=Cc1ccsc1	x	11
COc1ccc(OC)c(NC(=O)c2c(NC(=O)CN3CCCC(C)C3)sc3c2CCC3)c1 (stereo not given)	-3	-10
Cc1c(NC(=O)c2cc([N+](=O)[O-])ccc2Cl)c(=O)n(-c2ccccc2)n1C	-1	-1
COc1ccc(N(C)C(=O)c2nc(C)n(C3CCN(C)CC3)c2C)cc1	76*	6
SMILES	mHTT CaM bind	Pf apPOL block
O=C1CCCC2=C1C(c1ccc(Br)cc1)C1C(=O)c3ccccc3C1=N2 (stereo not given)	69*	-1
O=C(Cc1csc(NC(=O)NC2CCCC2)n1)Nc1ccc2c(c1)OCO2	5	1
O=C1c2ccccc2-c2c1cccc2C(=O)N1CCOCC1	-2	3
C(=CN1CCCC1)c1nnnn1-c1ccccc1	x	-5
CCSc1nccc(=O)[nH]1	-9	6
COc1ncc(C(=O)NCCc2ccc(Cl)cc2)cn1	-2	-12
CC(=O)NS(=O)(=O)c1ccc(NC(=O)c2ccccc2Cl)cc1	-4	-5
O=C(CCC1CCCC1)N1CCCCC1c1nncn1CC1CC1 (stereo not given)	4	6
O=C(CSc1ccc(-c2cccnc2)nn1)Nc1ccc2c(c1)OCO2	-4	4
COc1ccc(C(=O)Nc2nc3n(n2)C(c2ccccc2)C=C(c2ccccc2)N3)cc1 (stereo not given)	61*	0
O=C1c2ccccc2C(=O)c2c1oc1c3c(ccc21)OCN(Cc1cccnc1)C3	94*!	12
CCC(=O)c1ccc(OCC(O)CN2C(C)(C)CC(O)CC2(C)C)cc1 (stereo not given)	0	-5
O=C(Oc1cccc([N+](=O)[O-])c1)N1CCOCC1	-4	2
Cc1ccccc1/C=C1\C(=O)Nc2ccc(F)cc21	100*	-10
CCOc1ccc(S(=O)(=O)NCCC2CCN(C(=O)c3ccc(C)cc3)CC2)cc1	62*	-3
COC(CNC1CCCc2c1[nH]c1ccc(C)cc21)OC (stereo not given)	18	16
COc1ccc(C=C2Oc3cc(OS(=O)(=O)c4ccccc4)ccc3C2=O)c(OC)c1OC	-11	-2
O=C(CSC1=NCCS1)NCCSCc1ccco1	x	-3
COc1ccc(S(=O)(=O)N2CCC(c3noc(-c4ccc(C)cc4)n3)CC2)cc1OC	-2	-5
CC(C(=O)N1CCC(N2CCc3ccccc32)CC1)c1ccccc1 (stereo not given)	68*	4
COc1cc(OC)c(C2N(c3ccc(Cl)c(Cl)c3)C(=O)C3CCCN32)cc1OC (stereo not given)	98*	-1
Cc1cccc(CNc2ccc3c(c2)OCO3)c1	100*	3
CCOc1ccccc1CNC(=O)C1CCN(C(=O)c2cc3ccsc3[nH]2)CC1	-6	-1
CCN(CC)S(=O)(=O)c1ccc(-c2cn3cccnc3n2)cc1	-2	-5
COc1cc(/C=C2/SC(=Nc3ccccc3)NC2=O)ccc1OCC#N	54*	-16
SMILES	mHTT CaM bind	Pf apPOL block
Nc1cc(N)cc(Oc2cc(N)cc(N)c2)c1	95*	x
CSc1ccc(C2Nc3ccc4ncccc4c3C3=C2C(=O)CCC3)cc1 (stereo not given)	23	0
COc1cc(C=C(C#N)c2nc(-c3cc4ccccc4oc3=O)cs2)cc(Br)c1O	0	2
COc1ccc(Cl)cc1N(CC(=O)N1CCN(Cc2ccccc2)CC1)S(C)(=O)=O	20	-1
CCOc1ccc(N2C(=O)NC(=O)/C(=C\c3ccc(OCC(=O)O)c(OC)c3)C2=O)cc1	3	-2
Cc1cc(=O)[nH]c(-c2ccccc2)n1	x	-2
Cc1ccc2[nH]c3c(c2c1)CCCC3NCCCO (stereo not given)	14	-1
COc1ccc(C(O)=C2C(=O)C(=O)N(c3nnc(C)s3)C2c2ccc(Cl)c(Cl)c2)cc1 (stereo not given)	100*	1
N#CC1=C(N)C(C#N)(C#N)C(c2cccs2)C2CC(c3ccccc3)CC=C12 (stereo not given)	96*	-4
O=C1NN(c2ccccc2)C(=O)/C1=C/c1cccc(Br)c1	54*	-3
Cn1nc(C(=O)NCc2ccc(Cl)cc2)c2c1CCN(C(=O)C1CC1)C2	83*	-6
Cc1cc(Cl)ccc1NC(=O)CN1CCN(Cc2ccc3c(c2)OCO3)CC1	54*	-7
N#Cc1ccc(Oc2ccc(C(=O)Nc3ccccc3)cc2)cc1	-8	68*
Cn1c(Cl)cnc1C1CC(=O)c2cc(Cl)ccc2O1 (stereo not given)	16	0
CC(=O)NCCc1csc(C2CCCN(C(=O)c3ccncc3)C2)n1 (stereo not given)	0	1
CCC(=O)N1CCN(S(=O)(=O)c2ccc(C)cc2)C1c1ccccc1 (stereo not given)	-10	-8
O=C(c1ccccc1Cl)N1CCN(c2cccc(Cl)c2)CC1	45	-3
O=C(NCCc1ccccc1)C1CCN(Cc2ccccc2)CC1	-1	9

Compound activity deposited in PubChem BioAssay by University of Kansas High Throughput Screening Laboratory.
